Screens as filed in PubChem BioAssay.
CHRM1 PAM: potentiates human M1 receptor response to acetylcholine | P11229 | CHO-K1 hM1, Fluo-8 calcium fluorescence, ACh EC20; 0% = ACh EC20, 100% = maximal ACh | activation, % at 3 µM | actives 0.088% (n = 360,000) | AID 588819; in the data active = activation above about 19%, passing the limit was not always enough
Target sequence (P11229 whole entry, looked up): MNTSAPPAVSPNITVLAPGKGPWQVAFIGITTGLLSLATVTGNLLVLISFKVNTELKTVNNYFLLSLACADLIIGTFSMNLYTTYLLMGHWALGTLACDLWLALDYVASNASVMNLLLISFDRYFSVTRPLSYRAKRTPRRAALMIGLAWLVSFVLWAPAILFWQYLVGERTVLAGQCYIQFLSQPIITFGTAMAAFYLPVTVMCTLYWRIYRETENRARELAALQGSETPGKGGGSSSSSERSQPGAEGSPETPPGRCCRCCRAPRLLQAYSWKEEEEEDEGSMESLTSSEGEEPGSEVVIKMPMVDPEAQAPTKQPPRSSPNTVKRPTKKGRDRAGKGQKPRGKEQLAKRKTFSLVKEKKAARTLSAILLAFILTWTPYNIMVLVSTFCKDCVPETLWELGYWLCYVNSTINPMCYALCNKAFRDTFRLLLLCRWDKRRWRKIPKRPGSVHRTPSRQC
CHO-K1 Ca PAM: counter-screen for M1 PAMs: effect in parental CHO-K1 cells. ATP EC20, Fluo-8 calcium fluorescence; 0% at ATP EC20, 100% at ATP max. actives 0.02% (n = 360,000). activation, % at 3 µM. AID 602247;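 active = activation above the run cutoff, the mean activation of all test compounds plus 3 SD, cut at about 40% in these data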;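 note: peak over basal fluorescence ratio in a 140 s read after ATP addition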
M1 ag: agonists of human M1 muscarinic receptor. CHO-K1 hM1, Fluo-8 calcium fluorescence, agonist mode; 0% DMSO, 100% acetylcholine EC100. activation, % at 3 µM. actives 0.33% (n = 360,000). AID 588814;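 active = activation above the run's mean compound activation plus 3 SD, cut at about 16% in these data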;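 note: peak over basal fluorescence ratio within a 140 s kinetic read after compound addition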
CHO-K1 Ca antag: counter-screen for M1 antagonists: effect in parental CHO-K1 cells; ATP-induced calcium, Fluo-8 fluorescence; inhibition, % at 3 µM; actives 0.6% (n = 360,000); AID 602250;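 active = inhibition above a per-plate cutoff, the plate's mean sample inhibition plus 3 SD, cut at about 24% in these data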;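 note: 0% = DMSO plus EC80 ATP and 100% = DMSO alone without ATP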
CHRM1 antagonist: antagonists of human M1 muscarinic receptor; P11229; CHO-K1 hM1, Fluo-8 calcium fluorescence, ACh EC80 antagonist; inhibition, % at 3 µM; actives 1.3% (n = 360,000); AID 588852;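 active = percent inhibition above its own plate's cutoff, namely the mean of that plate's compound wells plus 3 SD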;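 note: peak over basal fluorescence ratio during 140 s after agonist addition; 0% = ACh EC80 plus DMSO and 100% = DMSO alone without agonist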
CHO-K1 Ca ag: counter-screen for M1 agonists: effect in parental CHO-K1 cells. Fluo-8 calcium fluorescence; scaled to maximal ATP response, vehicle zero. activation, % at 3 µM. actives 0.48% (n = 360,000); in the data active = activation above about 15%;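 note: untransfected CHO-K1 host cells lacking M1 receptor as counterscreen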
* hit, by the source's call. Rows were chosen to be rich in hits. Some 2.3% of all compounds tested hit in one or more screens of this group.

SMILES	CHRM1 PAM	CHO-K1 Ca PAM	M1 ag	CHO-K1 Ca antag	CHRM1 antagonist	CHO-K1 Ca ag
CCN(CC(=O)Nc1ccc(S(=O)(=O)N2CCCC2)cc1)Cc1ccccc1	-23	6	-6	-1	45*	2
CC1CCC(C(C)C)C(OC(=O)Cn2c(-c3ccc(Cl)cc3)[n+](C)c3ccccc32)C1 (centres undefined)	-19	-14	-4	11	42*	1
CCOC(=O)N1CCN(C(=S)Nc2cccc(C)c2)CC1	-1	12	19*	-2	-2	0
OCCNC(=S)NCc1ccccc1	6	-7	-1	-1	-3	0
COc1ccc(/C=C/C(=O)OCC(=O)NC2CCCC(C)C2C)cc1S(=O)(=O)N1CCOCC1 (centres undefined)	10	16	-2	-10	-10	2
CC[N+](C)(CC)CCC(c1ccccc1)C1CCCCC1 (centres undefined)	-29	28	-9	-8	100*	1
COc1ccc(/C=C/C(=O)N/C(=C\c2ccco2)C(=O)NCCc2nc3ccccc3[nH]2)cc1	-1	-12	-5	25*	-1	1
CCCCN(C=O)c1c(CC)nc2c(OCc3cccc(Cl)c3)cccn12	8	-14	-2	14	-7	1
N#CC1=C(N2CCCCC2)c2cc3c(n2C1=O)CCCC3	-20	14	-4	3	35*	2
CC(C)(C)c1ccc(C(=O)N2CCC2(C)C(=O)NCc2ccc3c(c2)OCO3)cc1 (centres undefined)	-10	8	-1	-14	-7	3
CN1CCN(C(=O)C2CCN(c3ncc(C(F)(F)F)cc3Cl)CC2)CC1	-35	-9	-13	14	72*	1
CN(C)CCCNC(=O)N1c2ccccc2C=Cc2ccccc21	-29	10	-9	-10	97*	1
CCOC(=O)C1(Cc2cccc(OC)c2)CCN(C/C=C/c2ccccc2)CC1	-8	-1	-5	0	10	5
CC(C)Oc1ccc(C(CCNCc2ccc(O)cc2)c2ccccc2)cc1 (centres undefined)	-10	2	-4	15	11	21*
COc1ccc(Cl)cc1C(=O)NCC(c1ccco1)N1CCCC1 (centres undefined)	-12	16	-5	-8	14	1
O=C(Nc1ccc(S(=O)(=O)N2CCCC2)cc1)c1ccccc1	1	4	-4	6	5	1
COc1ccc(NC(=O)COC(=O)c2c3c(nc4ccccc24)CCCC3)cc1Cl	-10	9	-4	11	22*	3
COc1ccc(NS(=O)(=O)c2cc(N)ccc2N2CCOCC2)cc1	13	4	-3	-7	-11	1
Cc1ccc(-n2c(O)c(C=NCc3ccccn3)c3ccccc3c2=O)cc1	5	8	-8	4	2	0
COC(=O)CCC(=O)N1CCOCCOCCN(C(=O)CCC(=O)OC)CCOCCOCC1	6	18	-4	-8	-7	0
O=C(COc1ccc2ccc(=O)oc2c1)Nc1cccc(S(=O)(=O)N2CCCCC2)c1	-13	-14	-1	9	26	17*
OCC1(CCOc2ccccc2)CCN(CC2=Cc3cc(Cl)ccc3OC2)CC1	-13	10	3	-1	39*	3
CC1CCCC(NC(=O)CCC(=O)NCc2ccccc2)C1C (centres undefined)	5	15	-5	-4	-10	2
CCN(CC)CCOC(=O)c1c(C)oc2ccc(OC)cc12	-24	-1	-8	-24	25*	0
O=C(Nc1ccc(Cl)cc1)Nc1ccc(N2CCOCC2)cc1	-2	13	-1	-12	11	4
SMILES	CHRM1 PAM	CHO-K1 Ca PAM	M1 ag	CHO-K1 Ca antag	CHRM1 antagonist	CHO-K1 Ca ag
CC(C)(C)c1ccc(-n2ncc3c2CCCC3NC(=O)c2ccncc2)cc1 (centres undefined)	-19	10	-4	-2	62*	4
CN1CCN(C(=O)c2ccc(CNS(=O)(=O)c3cccc(Cl)c3)cc2)CC1	5	-9	-4	5	-3	5
CC(C)(C)c1ccc(-c2cn(-c3ccc(Br)cc3)c3[n+]2CCCS3)cc1	-28	13	-10	17	79*	3
Cc1cc(C(=O)Nc2ccc([N+](=O)[O-])cn2)cs1	3	9	-6	-7	-8	0
COc1ccc(-n2c3c(c(=O)[nH]c2=O)C(NC(=O)c2ccncc2)(C(F)(F)F)C(=O)N3)cc1 (centres undefined)	10	-6	-1	3	-5	0
CN(Cc1nccs1)C(=O)c1ccc2nc(Cc3ccccc3F)oc2c1	5	-17	-1	-6	-1	1
CCOc1ccc(C(C(=O)NCC2CCCO2)N(C(=O)c2snc(C(N)=O)c2N)c2ccccc2F)cc1 (centres undefined)	-6	5	5	40*	18	2
CCCNC(=O)C1(C)CCN(C(=O)c2ccc3c(c2)CCO3)C1 (centres undefined)	31*	8	5	-1	-38	0
O=S1(=O)CCC(NC(=S)Nc2ccccc2)C1 (centres undefined)	29*	22	2	-15	-34	1
Cc1nc2ccc(NS(=O)(=O)c3c(F)cc(F)cc3Br)cc2s1	-15	-21	-1	1	37*	10
Cc1nc2ccc(NC(=S)NC(C)C)cc2nc1C	5	8	-7	-3	-4	0
CCC(=O)/C=C1/Sc2ccccc2N1CC	1	16	-7	0	-19	-1
O=C(C[C@@H]1C/C=C\CCC(=O)OC[C@H](Cc2ccccc2)NC1=O)N[C@@H](CO)Cc1ccccc1	-4	-15	-7	3	7	0
O=C(O)c1ccc(-c2nc3ccccc3s2)o1	7	7	-3	-12	-24	1
Cc1cc2ccccc2cc1C(=O)c1ccccc1	28*	13	-1	-19	-36	0
O=C(Nc1cccc(Cl)c1)c1cccc(N2C(=O)C3CC=CCC3C2=O)c1 (centres undefined)	-6	6	4	-2	9	17*
C=CCn1c(C(C)NC(=O)COC)nc2ccccc21 (centres undefined)	7	13	-4	-12	-6	0
Cc1noc(C)c1COc1ccc(C(=O)NCCc2ccc(F)cc2)cc1	4	11	-2	-17	-1	5
COc1ccc(NC(=O)c2ccc(COc3ccccc3)o2)c(OC)c1	-3	42*	-2	-14	-15	2
